Consider 97 molecules from ChEMBL document CHEMBL3988442, “University of Dundee, Small-Polar-MMV Screening Library” (2021).

The whole screen tested about 48,000 compounds, of which about 13,000 (27%) showed an effect of 50% or more. The list shows a part of the results.

The test concerns Wolbachia pipientis. Put plainly: Anti-Wolbachia Cell-Based Screen. In kind it is functional. To be noted: 5 µM. More on the design: scale not given: in the data most compounds retested in dose-response had high values.
For `C[C@@H]1CN(C2(C(=O)N3CCNCC3)Cc3ccccc3C2)C[C@H](C)O1`, the “Percent Effect” value stood at 0.2637%.

Regarding `COc1ccccc1C1(C(=O)N2CCN(CC(C)O)CC2)CC1` (configuration not stated), the “Percent Effect” value was found to be -12.51%.

Take `Cn1ncc(NCc2cccc(COC(C)(C)C)c2)c(Cl)c1=O`: the “Percent Effect” value is -1.578%. In the case of `CC(C)SCc1cccc(NC2CCN(C)C2=O)c1` (configuration not stated) it was -2.094%; in that of `COC(=O)N1CC(C)=C(C)CN1C(=O)Nc1ccc(Cl)cc1`, 87.33%. For `CN1CC2(CCN(C(=O)COc3ccc(Cl)cc3Cl)CC2)OC1=O`, the “Percent Effect” value was -5.539%. For the molecule `Cc1ccc(-c2noc([C@@H]3C[C@H](NC(=O)CC(C)(C)C)CN3C)n2)cc1`, the “Percent Effect” value is -9.06%. In the case of `Cc1cc(=O)[nH]c(SC(C)C(=O)N2CCC(NS(C)(=O)=O)CC2)n1` (configuration not stated) it was -6.463%; in that of `O=C(N1CCCO1)[C@@]12CCO[C@@H]1CCN(Cc1ccsc1)C2`, 127%. The figure for `Cc1cnn(C2CCCN(C(=O)c3ccc(O)nc3)C2)c1` (configuration not stated) is 123.6%. For `Cl.c1cnc(Nc2cncc(C3CCCN3)n2)cn1` (configuration not stated), the “Percent Effect” value worked out at 154.6%.

`Cc1nc(-c2noc3ccc(C(=O)NCCN(C)C)cc23)co1`: the “Percent Effect” value was -5.984%. As to `COc1c(CNCc2ccc(N3CCOCC3)cc2)c(C)nn1C`, the “Percent Effect” value is listed as -35.64%.

Turning to `Cc1ccc(CSc2ncc(Br)c(C(=O)O)n2)cc1`, the “Percent Effect” value was 104.9%. The figure for `CNC(=O)C1(C)CN(c2nnc(C)c3ccccc23)CCO1` (configuration not stated) is 101.8%; for `O=c1[nH]c(CN2CCN(CC(F)(F)F)CC2)nc2ccccc12` it is -9.937%. In the case of `COc1ccc(CN2CC3(CCNCC3)CCC2=O)c(F)c1F`, the “Percent Effect” value is listed as -14.66%. In the case of `Cc1cc(C(=O)N2CCCCC2)ccc1NS(C)(=O)=O` it was -18.21%; in that of `CCC(C)NC(=O)CS(=O)(=O)Cc1cc(C)ccc1C` (configuration not stated), -1.911%; in that of `CCN(Cc1cnn(C)c1)C(=O)c1ccccc1O`, -0.8063%. On to `CC(C)N1CCC(CC(=O)NC(C(=O)O)c2cc(F)ccc2F)CC1` (configuration not stated), for which the “Percent Effect” value is 9.298%. In the case of `COc1ccccc1CN1CC(OC)CN(C(=O)CC(C)C)CC1=O` (configuration not stated) it was 106.9%; in that of `CCCn1ncc(C(=O)NCCc2[nH]nc3c2CCCC3)c1C`, 17.81%. Turning to `CCN(CCC(=O)OC)C(=O)c1cccc(Cn2nc(C)cc2C)c1`, the “Percent Effect” value is listed as 2.618%. In the case of `CCCN(CC(F)F)C(=O)CCc1c(C)nc2cc(O)nn2c1C` it was 131.4%; in that of `Cn1ccnc1C(=O)NC[C@@H]1OC[C@H]2CN(CC3CC3)CC[C@H]21.O=C(O)C(F)(F)F`, -43.28%; in that of `O=C(c1cnccn1)N1CCC2(CC1)C(=O)NCC2c1ccccc1` (configuration not stated), -11.37%.

Consider `Cl.Cl.Cl.c1cnc(NCc2cncc3c2CCN(Cc2cccnc2)C3)nc1`, for which the “Percent Effect” value stood at 11.16%. On to `CC(C)C(=O)NC1COC2(CCN(C(=O)c3ccc[nH]3)CC2)C1` (configuration not stated), for which the “Percent Effect” value was 3.438%. For the molecule `O=S(=O)(c1ccccc1)N1CCN(CCn2ccnc2)CC1`, the “Percent Effect” value was determined as -17.14%.

In the case of `CN(C)Cc1cc(=O)n2c(n1)CN(C(=O)Cc1ccsc1)CCC2.O=C(O)C(F)(F)F`, the “Percent Effect” value turned out to be -8.762%.

`CC(C)N1C[C@@H]2CN(C(=O)NCc3ccccc3)CCC[C@]2(C(=O)O)C1.O=C(O)C(F)(F)F`: the “Percent Effect” value worked out at -4.508%.

On to `CCN(CC(O)c1ccc(C)cc1)C(=O)NC(C)C` (configuration not stated), for which the “Percent Effect” value was 91.44%. The figure for `CC(C)CN1CCc2[nH]cnc2C12CCN(C(=O)c1cncn1C)CC2` is -0.9954%; for `CN([C@@H]1CC[C@@H](N2CCOCC2)[C@@H]1O)S(=O)(=O)c1ccccc1` it is 122.9%; for `CN(C)CCN1CCCC12CCCN(Cc1ccoc1)C2.O=C(O)C(F)(F)F.O=C(O)C(F)(F)F.O=C(O)C(F)(F)F` (configuration not stated) it is 19.5%. Regarding `Cc1ccc(C2(O)CCN(C(=O)CCn3ccc(=O)[nH]c3=O)CC2)nc1`, the “Percent Effect” value was 97.51%. In the case of `CCn1c(CN2CCOC(Cn3cncn3)C2)nc2cc(F)ccc21` (configuration not stated) it was 8.019%. In the case of `COc1ccc2nc3n(c2c1)[C@@H](CNC(=O)c1cncnc1)COC3` it was -25.15%; in that of `COCc1noc(Cn2ccc3ccccc3c2=O)n1`, -17.57%; in that of `Cc1cnn(CC2CCCN2CCc2nc3ccccc3c(=O)[nH]2)c1` (configuration not stated), -0.3603%.

Take `Cc1nc(Nc2ncccn2)cc(C2CCCN2Cc2ncc[nH]2)n1` (configuration not stated): the “Percent Effect” value amounted to 97.78%. In the case of `O=C(CCc1ccc2c(c1)OCO2)N1CCCC(n2cccn2)C1` (configuration not stated) it was -13.74%; in that of `COC(=O)C(C)(C)NC(=O)C1CC(=O)N(CC(C)C)C1` (configuration not stated), 100.8%; in that of `O=C(CN1CCCC1)N1CCCC(CNS(=O)(=O)Cc2ccccc2)C1` (configuration not stated), 16.47%.

As for `CC(=O)c1ccc(N2CCC(CO)(CCOc3ccccc3)CC2)nc1`, the “Percent Effect” value was -10.96%.

Consider `CN1CCN(C(=O)[C@@H]2CC[C@@H]3[C@@H](CCN3c3ncccn3)O2)CC1.O=C(O)C(F)(F)F.O=C(O)C(F)(F)F`, for which the “Percent Effect” value is reported as -4.531%. In the case of `Cc1cncc(C(=O)N2CCOc3nc(C)ccc32)c1` it was 1.683%. With `Cc1cccc(C2(C(=O)NCC(C)CN3CCCC3=O)CC2)c1` (configuration not stated), the “Percent Effect” value is -2.528%. With `Fc1cccc(-c2nnn3c2COC(CNCc2nccs2)C3)c1.O=C(O)C(F)(F)F` (configuration not stated), the “Percent Effect” value is given as -16.9%. In the case of `Cc1nc(CN2C(=O)C[C@@H]3[C@@H]2CCN3CC2CCOCC2)cs1.O=C(O)C(F)(F)F` it was 145.4%.

For the molecule `CCN(C)c1ncnc2c1CCN(CC1CCOC1)CC2.O=C(O)C(F)(F)F` (configuration not stated), the “Percent Effect” value is listed as -11.17%. In the case of `COc1ccccc1S(=O)(=O)N1CCN(C)[C@@H]2CS(=O)(=O)C[C@@H]21` it was -4.767%; in that of `CC(NC(=O)NCCn1ccnc1)c1ccc2c(c1)NC(=O)CO2` (configuration not stated), -0.9133%; in that of `Nc1cc(N2CCCC(Cc3ccc(F)cc3F)(C(=O)O)C2)ncn1` (configuration not stated), -0.2204%.

Consider `Cc1cc(C)n2c(CCCNS(=O)(=O)c3ccccc3)nnc2n1`, for which the “Percent Effect” value was 105.2%. In the case of `COc1ccc(CCn2cnnc2[S+](C)[O-])cc1` (configuration not stated), the “Percent Effect” value was -1.402%. For the molecule `CCc1c(C)sc2ncnc(N3C[C@H](O)[C@@H](N4CCCC4)C3)c12`, the “Percent Effect” value is 10.47%.

Take `CCc1nc(N)nc(N2CCCC3(CN(C)C(=O)O3)C2)c1C` (configuration not stated): the “Percent Effect” value came out at -2.167%. In the case of `CCN1CCC(CC(=O)N[C@H](C(=O)O)c2cccc(F)c2F)CC1` it was 0.01063%; in that of `CC(=O)Nc1ccc(C(=O)Nc2cnc3n2CCCC3)cc1C`, 7.352%.

With `O=C(c1ccc2nccnc2c1)N1CCN(CCO)[C@@H]2CS(=O)(=O)C[C@@H]21`, the “Percent Effect” value is -5.397%. The figure for `CC(C)c1noc(CN2CCN(C(=O)c3cc(Cl)ccc3F)CC2)n1` is 113.5%; for `O=C(NCCNc1ncccn1)C1CCN(C(=O)c2ccoc2)CC1` it is 101.2%; for `CC(C)[C@@H]1CN(c2ncc(F)cn2)C[C@H]1NS(=O)(=O)N(C)C` it is 83.11%. As to `CCOc1cc(CNCc2nc(C)cc(=O)[nH]2)c(Cl)cc1OC(C)C`, the “Percent Effect” value is reported as -17.65%. In the case of `Cc1n[nH]c(C2CN(C(=O)c3scnc3C)CCO2)n1` (configuration not stated) it was -53.57%. In the case of `NCCn1cc(C(=O)NCc2ccccc2-n2cccn2)nn1` it was -2.966%. In the case of `CC(C)n1ccnc1C1CCN(C(=O)c2ccccn2)CC1` it was -22.55%. As to `COc1cc(C2(C(=O)NC3CCN(CC4CC4)CC3)CC2)ccc1C`, the “Percent Effect” value stood at 28.82%.

Take `CCn1cc(NC(=O)C2CCN(CC(=O)NC3CCCC3)CC2)cn1`: the “Percent Effect” value was found to be 91.7%. The figure for `OC(CNCCn1cccn1)COc1ccc(Br)cc1` (configuration not stated) is 2.37%; for `CN(C)C[C@@H]1CN(C(=O)c2cc(F)ccc2F)C[C@@H]1CO` it is -6.942%; for `N#Cc1cc(CSCCN2CCOCC2)ccc1F` it is -6.22%.

Regarding `CC(C)Oc1ccc(C(=O)N2CCC(Nc3cccnn3)CC2)cn1`, the “Percent Effect” value worked out at 123.7%. As for `O=C1Nc2ccccc2CNC12CCN(CC1CCNC1)CC2` (configuration not stated), the “Percent Effect” value was 113.7%. With `Cc1cn(CC(=O)NC2CCN(C(C)C)CC2)c2ccccc12`, the “Percent Effect” value was -15.19%. In the case of `NC(=O)NCC1CCCCN1C(=O)c1ccc(Cl)s1` (configuration not stated) it was 6.082%; in that of `COCCNC(=O)[C@]12COC[C@H]1CN(c1cc(OC)ncn1)C2`, -2.209%. Turning to `CCCc1cnc(C)nc1N1CCC2(CCCO2)CC1`, the “Percent Effect” value is -4.323%. In the case of `CCC(CNC(=O)NCc1cc[nH]n1)N1CCCC1` (configuration not stated) it was 2.082%; in that of `Cc1ccc(CN2CCOC3(CCN(C(=O)C4CC=CC4)CC3)C2)cc1.O=C(O)C(F)(F)F`, 15.78%. The figure for `COCCOCCC(=O)Nc1c(-c2ccc(F)cc2)ncn1C` is -3.986%; for `Cc1nc2ccccc2nc1CN1CCCC1Cn1cncn1` (configuration not stated) it is -6.198%. Consider `CC(=O)NCc1nnc2n1CCN(c1ncnc3c(C)csc13)CC2`, for which the “Percent Effect” value is given as -2.169%. Turning to `CCSCCC(C)NC(=O)Nc1cccn(C)c1=O` (configuration not stated), the “Percent Effect” value was -9.489%. For `Cc1ccc(-c2cn[nH]c2C2CCCN(c3cnccn3)C2)cc1` (configuration not stated), the “Percent Effect” value is recorded as -26.5%. As for `CCCn1cnc2c1CN(S(=O)(=O)c1ccc(F)cc1)[C@H](C(=O)OC)C2`, the “Percent Effect” value is listed as -2.883%. In the case of `O=C(O)C(F)(F)F.O=C1CC2(CCN(CC3CC3)C2)CN1c1ccc2c(c1)OCO2` (configuration not stated) it was -8.293%. For the molecule `CCc1cnc(CN(C)C2CCN(CCc3ccccn3)C2)o1` (configuration not stated), the “Percent Effect” value was -9.613%. The figure for `Cc1ccccc1OCCCC(=O)N(C)CCC#N` is 8.227%; for `COCCC1(C(=O)O)CCN(c2cc(C)c3ccccc3n2)CC1` it is -3.456%. The figure for `CN1CC2(CCCN(C(=O)c3cnc4ccc(F)cc4c3O)C2)OC1=O` (configuration not stated) is -10.25%; for `Cc1n[nH]c(C2CN(CC(=O)NCc3ccco3)CCO2)n1` (configuration not stated) it is 14.88%; for `CC1=N[C@@]2(CC[C@@H]3CN(Cc4ccccc4F)C[C@@H]32)C(=O)N1CC1CC1.O=C(O)C(F)(F)F` it is -0.009519%. In the case of `Cc1nc(CN2CCCN(CCOc3cccc(C#N)c3)CC2)no1` it was 11.38%; in that of `CNc1ccnc(N2CC[C@@](O)(C3CCOCC3)[C@H](C)C2)n1`, 0.6002%.
